This note sets out measurements from PubChem BioAssay (NCI).

Some test systems named below: NCI-H23 lung; NCI-H226 lung; NCI-H322M lung; HOP-62 NSCLC; NCI-H460 lung; HOP-92 NSCLC; NCI-H522 lung; A549/ATCC NSCLC; 786-0 renal; COLO 205 colon.
Common to all, as to assay: NCI-60 one-dose screen, 48 h (100 = growth as untreated, 0 = no growth, -100 = all killed)
Details in all cases: 10 µM unless noted

Each structure is given as a SMILES string. The panel holds about 83,000 compounds, 20% with a hit somewhere; the sample as a whole holds those more often.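 48-hour exposure, single concentration, 96-well plates; percent growth endpoint where 0 means no net growth. Active: below 10.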 Values without a mark were called inactive. Active and inactive are the calls of the source.

Turning to `CCN(CC)CCn1nc2c3c(cccc3c1=O)-c1ccccc1-2`, the growth in the assay with NCI-H23 lung is 23.7%; in the assay with NCI-H226 lung it was -39.9% (active); with NCI-H322M lung it was 30.6%; in the assay with HOP-62 NSCLC it was 11.1%; in the assay on NCI-H460 lung it was 3.42% (active); in the assay on HOP-92 NSCLC, -6.84% (active). The growth in the assay with NCI-H522 lung was 10.8%; with A549/ATCC NSCLC, 1.36% (active); with 786-0 renal, 33.3%; in the assay with COLO 205 colon it was 15.8%.
Consider `COc1cc(C(=O)/C=C/c2c(-c3ccc(F)cc3)nc3sc(C)cn23)cc(OC)c1OC`, for which the growth in the assay on NCI-H23 lung was 28.9%; with NCI-H226 lung, 58.5%; in the assay on NCI-H322M lung, 52%; in the assay with HOP-62 NSCLC, 79%; in the assay on NCI-H460 lung, 28.7%; in the assay on HOP-92 NSCLC, 23.4%. The growth in the assay with NCI-H522 lung is 93.4%; in the assay with A549/ATCC NSCLC it was 45.4%; in the assay with 786-0 renal it was 40.8%; in the assay on COLO 205 colon it was 52%.
As to `O=C(CSc1nnc(-c2ccc(NC(=O)c3cccnc3)cc2)o1)Nc1cccc(Br)c1`, the growth with NCI-H23 lung was 92.8%; in the assay on NCI-H226 lung, 97.7%; with NCI-H322M lung, 97.2%; in the assay on HOP-62 NSCLC it was 99.2%; with NCI-H460 lung it was 103%; in the assay on HOP-92 NSCLC, 88.7%. Besides, the growth in the assay on NCI-H522 lung was 41.4%; in the assay on A549/ATCC NSCLC, 95.1%; in the assay on 786-0 renal it was 94.2%; in the assay on COLO 205 colon it was 88.4%.
As to `Cn1ccc2c(c1=O)C(=O)c1nccc3c1c-2nc1ccccc13`, the growth with NCI-H23 lung was -66.6% (active); with NCI-H226 lung, 83.1%; with NCI-H322M lung, 17.4%; with HOP-62 NSCLC it was -86.6% (active); in the assay with NCI-H460 lung it was -74.7% (active); in the assay with HOP-92 NSCLC it was 62.8%. Also, the growth in the assay on NCI-H522 lung is -68.5% (active); in the assay with A549/ATCC NSCLC, -87.4% (active); in the assay on 786-0 renal, -95.5% (active); in the assay with COLO 205 colon, -75.5% (active).
In the case of `Clc1cccc(Cl)c1C(Nc1nc2ccccc2s1)Nc1nc2ccccc2s1`, the growth in the assay with NCI-H23 lung was 101%; with NCI-H226 lung, 89.9%; with NCI-H322M lung, 106%; in the assay on HOP-62 NSCLC it was 99.7%; in the assay with NCI-H460 lung, 105%; with HOP-92 NSCLC it was 17.3%. Also, the growth in the assay on NCI-H522 lung is 90.8%; in the assay with A549/ATCC NSCLC, 106%; in the assay with 786-0 renal, 110%; with COLO 205 colon, 114%.
Take `CN(Cc1cnc2nc(N)nc(N)c2n1)c1ccc(C(=O)N[C@@H](CCc2nn[nH]n2)c2nn[nH]n2)cc1`: the growth in the assay on NCI-H23 lung is 40.8%; in the assay with NCI-H226 lung it was 85.4%; in the assay with NCI-H322M lung, 66%; in the assay on HOP-62 NSCLC, 32.7%; in the assay on NCI-H460 lung, 19.4%; with HOP-92 NSCLC, 93.2%. Besides, the growth is 40.9% in the assay with NCI-H522 lung, 22.9% in the assay with A549/ATCC NSCLC, 26.8% in the assay with 786-0 renal and 49.3% with COLO 205 colon.
Turning to `CC1(C)CC[C@]2(C(=O)N3CCOCC3)CC[C@]3(C)C(=CC[C@@H]4[C@@]5(C)CC[C@H](OC(=O)c6cccnc6)C(C)(C)[C@@H]5CC[C@]43C)[C@@H]2C1`, the growth is 68.9% in the assay with NCI-H23 lung; 50.1% with NCI-H226 lung; 88.2% in the assay on NCI-H322M lung; 78.7% in the assay with HOP-62 NSCLC; 18.3% in the assay on NCI-H460 lung; 66.4% with HOP-92 NSCLC. The growth in the assay with NCI-H522 lung is 73.3%; with A549/ATCC NSCLC it was 47.3%; with 786-0 renal, 62.4%; in the assay with COLO 205 colon, 58.4%.
For the molecule `Cc1ccc(-c2cc3c(cc2O)C2CCCCC2(N2CCOCC2)O3)cc1` (stereo not given), the growth in the assay on NCI-H23 lung was 94.8%; in the assay with NCI-H226 lung, 108%; in the assay with NCI-H322M lung, 101%; in the assay with HOP-62 NSCLC, 110%; in the assay with NCI-H460 lung, 103%; with HOP-92 NSCLC, 85.7%. Further, the growth in the assay on NCI-H522 lung is 82.7%; in the assay on A549/ATCC NSCLC it was 96.1%; in the assay on 786-0 renal, 108%; in the assay with COLO 205 colon, 113%.
Take `COc1cc(CCC[P+](c2ccccc2)(c2ccccc2)c2ccccc2)cc2c1OCO2`: the growth with NCI-H23 lung is 19.1%; in the assay on NCI-H226 lung it was 55.5%; in the assay on NCI-H322M lung it was 79.4%; with HOP-62 NSCLC, 92.3%; in the assay with NCI-H460 lung, 37.9%; in the assay on HOP-92 NSCLC it was 25.3%. The growth with NCI-H522 lung is 13.2%; with A549/ATCC NSCLC, 73.2%; with 786-0 renal, 63.9%; in the assay with COLO 205 colon, 3.37% (active).
As to `C=C(C)[C@@H]1CC[C@]2(C(=O)NC3CCCCC3)CC[C@]3(C)[C@H](CC[C@@H]4[C@@]5(C)CCC(=O)C(C)(C)[C@@H]5CC[C@]43C)[C@@H]12`, the growth with NCI-H23 lung was 88.7%; with NCI-H226 lung, 74.6%; in the assay on NCI-H322M lung, 91.9%; in the assay on HOP-62 NSCLC it was 97.7%; in the assay on NCI-H460 lung it was 98.3%; with HOP-92 NSCLC, 81.5%. The growth in the assay on NCI-H522 lung was 86.9%; with A549/ATCC NSCLC, 85.6%; in the assay with 786-0 renal it was 85.7%; in the assay on COLO 205 colon, 103%.
As for `O=C1C=C[C@]2(C[C@@H](c3cccc(C(F)(F)F)c3)O[C@@H](c3cccc(C(F)(F)F)c3)O2)O1`, the growth with NCI-H23 lung is 50.1%; with NCI-H226 lung it was -72.7% (active); with NCI-H322M lung, 74.3%; with HOP-62 NSCLC, 4.06% (active); in the assay on NCI-H460 lung, 1.85% (active); in the assay on HOP-92 NSCLC it was -5.73% (active). Also, the growth with NCI-H522 lung is -78.8% (active); with A549/ATCC NSCLC, 27.3%; in the assay on 786-0 renal, -88.8% (active); in the assay with COLO 205 colon, 12.1%.
`Cc1cc(=O)[nH]c(N=Nc2c(O)[nH]c3ccccc23)n1`: the growth with NCI-H23 lung was 100%; in the assay with NCI-H226 lung, 97.9%; in the assay with NCI-H322M lung, 123%; in the assay on HOP-62 NSCLC it was 119%; with NCI-H460 lung, 105%; with HOP-92 NSCLC, 101%. The growth in the assay on NCI-H522 lung is 103%; in the assay with A549/ATCC NSCLC, 103%; in the assay on 786-0 renal it was 102%; in the assay on COLO 205 colon it was 89.5%.
On to `Cc1nn(-c2ccccc2)c(Cl)c1/C=C(/NC(=O)c1ccccc1)c1nc2ccccc2[nH]1`, for which the growth in the assay on NCI-H23 lung was 106%; in the assay with NCI-H226 lung it was 108%; with NCI-H322M lung, 90.3%; with HOP-62 NSCLC, 99%; with NCI-H460 lung, 109%; in the assay with HOP-92 NSCLC, 82.6%. The growth in the assay on NCI-H522 lung is 86.6%; with A549/ATCC NSCLC it was 90%; with 786-0 renal it was 90.2%; in the assay on COLO 205 colon, 83.6%.
